# In all, about 5,500 compounds went through this assay and about 2,000 (36%) were called active. Inconclusive results (about 18%) are left out. Some of the results follow. Values without a mark were called inactive. Cut-off read from the data, not from the text of the source: active = normalized growth mostly below about 0.91 (no sharp cut-off); inconclusive = no clear call, values can overlap the other calls; inactive = mostly above about 0.92.
# Experiment: chemical genetic growth profiling, strain panel (AID 1159580);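 note: tested at 20 µM; growth read once vehicle control cultures reached saturation at 30 °C; 1 = growth at the plate median or of vehicle wells; lower values mean less growth of the strain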
# Settings: growth OD
# [1] = S. cerevisiae deletion strains, locus YAL013W, strain DEP1, hits give low values
# [2] = S. cerevisiae deletion strains, locus YBR229C, strain ROT2, hits give low values
# [3] = S. cerevisiae deletion strains, locus YDL101C, strain DUN1, hits give low values
# [4] = S. cerevisiae deletion strains, locus YDR150W, strain NUM1, hits give low values
# [5] = S. cerevisiae deletion strains, locus YEL061C, strain CIN8, hits give low values
# [6] = S. cerevisiae deletion strains, locus YGR078C, strain PAC10, hits give low values
# [7] = S. cerevisiae deletion strains, locus YHR030C, strain SLT2, hits give low values
# [8] = S. cerevisiae deletion strains, locus YHR087W, strain rtc3, hits give low values
# [9] = S. cerevisiae deletion strains, locus YJR043C, strain POL32, hits give low values
# [10] = S. cerevisiae deletion strains, locus YJR075W, strain HOC1, hits give low values
# [11] = S. cerevisiae deletion strains, locus YLR039C, strain RIC1, hits give low values
# [12] = S. cerevisiae deletion strains, locus YLR058C, strain SHM2 (second series), hits give low values
# [13] = S. cerevisiae deletion strains, locus YLR085C, strain ARP6, hits give low values
# [14] = S. cerevisiae deletion strains, locus YLR262C, strain YPT6, hits give low values
# [15] = S. cerevisiae deletion strains, locus YML094W, strain GIM5, hits give low values
# [16] = S. cerevisiae deletion strains, locus YMR219W, strain ESC1, hits give low values
# [17] = S. cerevisiae deletion strains, locus YMR263W, strain SAP30, hits give low values
# [18] = S. cerevisiae deletion strains, locus YNL153C, strain GIM3, hits give low values
# [19] = S. cerevisiae deletion strains, locus YNL298W, strain CLA4 (second series), hits give low values
# [20] = S. cerevisiae deletion strains, locus YNL322C, strain KRE1, hits give low values
# [21] = S. cerevisiae deletion strains, locus YNR030W, strain Alg12, hits give low values
# [22] = S. cerevisiae deletion strains, locus YOL006C, strain TOP1, hits give low values
# [23] = S. cerevisiae deletion strains, locus YPL055C, strain LGE1, hits give low values
# [24] = S. cerevisiae deletion strains, locus YPL241C, strain CIN2, hits give low values
# [25] = S. cerevisiae deletion strains, locus YPR135W, strain CTF4, hits give low values
# [26] = S. cerevisiae strains, strain wild type, hits give low values
# [27] = S. cerevisiae deletion strains, locus YJL187C, strain SWE1, hits give low values
structure (smiles),measurement,setting,value
Cc1cc(C(F)(F)F)n2nc(-c3ccc(C(C)(C)C)cc3)cc2n1,normalized growth,[1],0.996
same,normalized growth,[2],1.02
same,normalized growth,[3],0.983
same,normalized growth,[4],0.965
same,normalized growth,[5],0.993
same,normalized growth,[6],1.01
same,normalized growth,[7],0.963
same,normalized growth,[8],1.01
same,normalized growth,[9],1.01
same,normalized growth,[10],0.994
same,normalized growth,[11],0.965
same,normalized growth,[12],1
same,normalized growth,[13],0.899
same,normalized growth,[14],0.964
same,normalized growth,[15],0.958
same,normalized growth,[16],0.999
same,normalized growth,[17],1.05
same,normalized growth,"S. cerevisiae deletion strains, locus YMR307W, strain GAS1, hits give low values",0.868
same,normalized growth,[18],1.01
same,normalized growth,[19],0.98
same,normalized growth,[20],0.988
same,normalized growth,[21],0.976
same,normalized growth,[22],0.984
same,normalized growth,[23],1.06
same,normalized growth,[24],0.902
same,normalized growth,[25],1.08
same,normalized growth,[26],0.986
FC(F)(F)c1cc(-c2ccco2)nc2cc(-c3ccco3)nn12,normalized growth,[1],0.869 (active)
same,normalized growth,[2],0.908 (active)
same,normalized growth,"S. cerevisiae deletion strains, locus YCL061C, strain MRC1, hits give low values",0.98
same,normalized growth,[3],0.972
same,normalized growth,[4],0.889
same,normalized growth,[5],0.97
same,normalized growth,[6],0.958
same,normalized growth,[7],0.722
same,normalized growth,[8],0.935
same,normalized growth,[27],0.973
same,normalized growth,[9],0.881 (active)
same,normalized growth,[10],0.903
same,normalized growth,[11],0.729 (active)
same,normalized growth,[12],0.96
same,normalized growth,[13],0.829
same,normalized growth,[14],0.883
same,normalized growth,[15],0.889
same,normalized growth,[16],1
same,normalized growth,[17],0.899 (active)
same,normalized growth,[18],0.949
same,normalized growth,[19],0.859
same,normalized growth,[20],0.997
same,normalized growth,[21],0.798 (active)
same,normalized growth,[23],0.851
same,normalized growth,[24],0.844 (active)
same,normalized growth,[25],0.594 (active)
same,normalized growth,[26],0.988
FC(F)(F)c1cc(-c2ccc(Cl)cc2)nc2cc(C3CC3)nn12,normalized growth,[1],1.03
same,normalized growth,[2],1.01
same,normalized growth,[3],1.03
same,normalized growth,[4],0.99
same,normalized growth,[5],1
same,normalized growth,[6],1.03
same,normalized growth,[7],1.16
same,normalized growth,[8],1.02
same,normalized growth,[27],1.01
same,normalized growth,[9],1.04
same,normalized growth,[10],1.01
same,normalized growth,[11],1.01
same,normalized growth,[12],1.02
same,normalized growth,[13],1.05
same,normalized growth,[14],1.06
same,normalized growth,[15],1.02
same,normalized growth,[16],1.01
same,normalized growth,[17],1.01
same,normalized growth,[18],1.02
same,normalized growth,[19],1.05
same,normalized growth,[20],1.02
same,normalized growth,[21],1.01
same,normalized growth,[22],1.08
same,normalized growth,[23],1.03
same,normalized growth,[24],1.02
same,normalized growth,[25],1.15
same,normalized growth,[26],0.997
